SKKanGAS inh – blocks kanamycin growth of S. pyogenes SKKanGAS strain; 300,000 tested, 1.3% active; BacTiter-Glo, 6 h; inhibition, % at 7.5 µM;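 active means mean replicate score, as percent of positive control median, at least 50; inconclusive means mean below 50 but one replicate at or above 50; inactive means mean and every replicate below 50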;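 further: strain carries kanamycin resistance gene driven by streptokinase promoter and grows in 40 µg/ml kanamycin; loss of luminescence reflects streptokinase promoter inhibition or plain growth inhibition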
KLF5 inhibitor – kruppel-like factor 5 inhibition; DLD-1 KLF5 promoter-luciferase reporter, luminescence; inhibition, % at 5 µM; 290,000 tested, 0.23% active; AID 1700;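 active means inhibition above a per-plate limit of that plate's mean compound inhibition plus 3 SD, cut at about 60% in these data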;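 further: higher means less KLF5 promoter-driven luciferase light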
aSyn UTR inh – MLPCN primary screen, SNCA 5' untranslated region. AID 1813. 300,000 tested, 0.82% active. inhibition, % (tested at 7.5 µM). alpha-synuclein 5'UTR reporter, inhibitor activity; in the data active means inhibition above about 60%; inconclusive means no clear call, values can overlap the other calls;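 further: H4 neuroglioblastoma cells stably carrying SNCA 5'UTR luciferase fusion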
IEC-6 tox – counter-screen for KLF5 inhibitors: cytotoxicity in IEC-6 cells; IEC-6 cytotoxicity, luminescence viability; inhibition, % at 5 µM; 290,000 tested, 0.78% active; in the data active means inhibition above about 22%
CSC inhib – blocks cancer stem cells; cancer stem cell-like cells viability, luminescence; inhibition, % at 7.5 µM; 300,000 tested, 1.1% active; AID 2717; in the data active means inhibition above about 75%; inconclusive means no clear call, values can overlap the other calls; tested in HMLE shEcad cells
Large screens that a line does not name were inactive. Shown are actives, neighbours in structure and some others; about 3% of the full set was active somewhere.

Cc1ccc(-c2cc(N)n(-c3ccc(F)cc3)n2)cc1	none
CN(C)NC(=S)Nc1cccc(C(F)(F)F)c1	none
CCOC(=O)c1ccc(NNC(=O)CC)c([N+](=O)[O-])c1	none
CCOc1ccccc1C(=O)OCC(=O)Nc1nnc(-c2ccccc2)o1	SKKanGAS inh 77 (no result: KLF5 inhibitor, IEC-6 tox)
N=c1ccn(CC(=O)c2ccc(-c3ccccc3)cc2)cc1	aSyn UTR inh 110
COc1cccc(/C=N/Nc2ncnc(N)c2[N+](=O)[O-])c1OC	none
C/C(=N\NC(=O)c1ccccc1N)c1ccc(NC(=O)Cc2ccccc2)cc1	SKKanGAS inh 67.5
COc1ccc(C(=O)NC(=S)Nc2ccccc2F)cc1	none
COC(=O)C[C@](O)(CCCC(C)(C)O)C(=O)O[C@@H]1C(OC)=C[C@]23CCCN2CCc2cc4c(cc2[C@H]13)OCO4	aSyn UTR inh 127, CSC inhib 98 (no result: KLF5 inhibitor, IEC-6 tox)
Cn1cnnc1SCc1ccc(C(=O)N=Nc2c(O)n(Cc3ccc(Cl)cc3)c3ccccc23)cc1	SKKanGAS inh 56.8
O=C(Nc1nnc(-c2ccco2)o1)c1ccc(Cl)cc1	SKKanGAS inh 87
Cc1cccc(OCCCC(=O)Nc2nc3ccccc3[nH]2)c1	CSC inhib 84
O=C(NCCS(=O)(=O)N1CCN(c2ccc(F)cc2)CC1)c1ccc(Br)o1	aSyn UTR inh 127.2
N#Cc1ccc(S(=O)(=O)N2CCC(C(=O)N3CCN(Cc4ccc5c(c4)OCO5)CC3)CC2)cc1	none (no result: SKKanGAS inh, KLF5 inhibitor, aSyn UTR inh, IEC-6 tox)
Clc1ccc2nc(-c3cccc(SC4CCCCC4)c3)c(NCc3ccccc3)n2c1	none (no result: KLF5 inhibitor, IEC-6 tox)
O=C(NC1CCCC1)C1CCN(c2cnccn2)CC1	none
CCCCNC(=S)N(C)/N=C/c1ccc2c(c1)OCO2	CSC inhib 83
Cn1nc(C(=O)OCC(=O)Nc2sccc2C(N)=O)c2ccccc2c1=O	none
CCC(Oc1ccc(F)cc1)C(=O)N1CCCCCCC1 (centres undefined)	none
CC1=NN(c2nc(-c3ccc(F)cc3)cs2)C(=O)C1	CSC inhib 86
Cc1ccc(C)c(OCC(=O)Nc2c[nH]c(=O)[nH]c2=O)c1	aSyn UTR inh 81
CC1(C)CC(=O)C2=C(C1)OC(N)=C(C#N)C21C(=O)N(CN2CCOCC2)c2ccccc21 (centres undefined)	none
CC(Cc1ccsc1)NC(=O)CCc1nnc(CCc2ccccc2)o1 (centres undefined)	none
Cc1cc(N2CCN(Cc3nc(-c4ccc(Cl)cc4)oc3C)CC2)cc(C)n1	none
N=c1n(Cc2ccc(Cl)cc2)c2ccccc2n1CC(O)COc1ccccc1 (centres undefined)	none
Clc1ccc(SCc2cc(Cl)nc(-c3ccccc3)n2)cc1	SKKanGAS inh 67
ClC(CCN1CCN(Cc2ccccc2)CC1)c1ccccc1 (centres undefined)	none (no result: KLF5 inhibitor, IEC-6 tox)
CCc1nc2c(c(=O)c3ccccc3n2C)c(=O)n1CCc1ccc(OC)cc1	aSyn UTR inh 74, IEC-6 tox 26
O=C(Oc1c(CN2CCOCC2)cc(Cl)c2cccnc12)c1ccccc1Cl	aSyn UTR inh 105
COc1ccc(C)cc1NS(=O)(=O)c1ccc2c(c1)n(C)c(=O)n2C	none
Cc1ccc(C)c(C(=O)Nc2nc3ccccc3[nH]2)c1	none
FC(F)(F)c1cccc(NC(=S)NNC(=S)Nc2ccc(Cl)cc2)c1	SKKanGAS inh 115, CSC inhib 132
O=C(Nc1nnc(-c2ccccc2)o1)c1ccc(Cl)cc1	SKKanGAS inh 92
O=C(Oc1c(CN2CCOCC2)cc(Cl)c2cccnc12)c1cccs1	aSyn UTR inh 108
CCC1(c2ccc(F)cc2)NC(=O)N(CC(=O)NCC(=O)Nc2cccc(C)c2C)C1=O (centres undefined)	none (no result: KLF5 inhibitor, IEC-6 tox, CSC inhib)
CCOC(=O)C1=C(C)N2C(=C(C#N)[C@@H]1c1ccc(C(=O)OC)cc1)SC[C@@]2(O)C(C)(C)C	CSC inhib 82
CCCc1nc2ccccc2c(=O)n1/N=C/c1c(C)[nH]n(-c2ccc(C)cc2)c1=O	SKKanGAS inh 97
CCN1CCN(Cc2ccc(NC(=O)c3cc(NC(=O)c4cnn(-c5ccccc5)c4N)cc(OC)c3)cc2C(F)(F)F)CC1	CSC inhib 131 (no result: KLF5 inhibitor, IEC-6 tox)
CCC(=O)Nc1cc2c3c(c1)CCC(=O)N3CCC2	none
c1ccc(Sc2ccccc2CN2CCCC2)cc1	aSyn UTR inh 85 (no result: KLF5 inhibitor, IEC-6 tox)
Cc1cccc(C)c1NC(=O)CN(C)CC(=O)Nc1sc2c(c1C(N)=O)CCC2	SKKanGAS inh 50 (no result: KLF5 inhibitor, IEC-6 tox, CSC inhib)
O=C(O)c1ccccc1C(=O)Nc1ccc(Oc2ccccc2)cc1	none (no result: CSC inhib)
NC(=O)C(=O)NCCCN1CCOCC1	none
CCOc1ccc(NS(=O)(=O)c2ccc(C)c(C(=O)NCCCn3ccnc3)c2)cc1	none
O=C(NNC(=O)c1ccccc1OCc1ccccc1)c1ccccc1F	none
O=C(Oc1c(Cl)cc(Cl)c2cccnc12)c1cccs1	SKKanGAS inh 92, CSC inhib 121
Cc1cccn2c(Nc3ccccc3)c(-c3ccccn3)nc12	SKKanGAS inh 68
CCN1/C(=C/C=C/C=C/c2sc3ccccc3[n+]2CC)Sc2ccccc21	SKKanGAS inh 104, aSyn UTR inh 126
C1=C(c2sc3ccccc3c2-c2ccc(OCCN3CCOCC3)cc2)CCCC1	CSC inhib 88 (no result: SKKanGAS inh, KLF5 inhibitor, aSyn UTR inh, IEC-6 tox)
CC(OC(=O)CCCN=C1NS(=O)(=O)c2ccccc21)C(=O)Nc1ccc(F)c(F)c1F (centres undefined)	none (no result: KLF5 inhibitor, IEC-6 tox)
CCN(CC)C(=O)c1csc(Nc2ccc(C)cc2)n1	none (no result: SKKanGAS inh)
Cc1ccccc1NC(=O)/C=C/c1ccc([N+](=O)[O-])s1	CSC inhib 98
Cc1cccc(C(=O)O/N=C(\N)c2ccccn2)c1	aSyn UTR inh 70
Cc1cc(C)cc(NC(=O)[C@@H](NC(=O)c2ccco2)C(C)C)c1	none
COC(=O)/C=C1\C(=O)N(c2nc3ccc(OC)cc3s2)C(=S)N1c1ccc(F)cc1	none (no result: CSC inhib)
CCCCc1ccc(NC(=S)NCc2ccc(OC)cc2)cc1	none (no result: CSC inhib)
CCN(CC(=O)NC(C)(C)C)C(=O)COc1c(Cl)cc(Cl)c2ccc(C)nc12	SKKanGAS inh 87
CCN1CCN(Cc2ccc(NC(=O)c3cc(NC(=O)C(=O)c4c[nH]c5ccccc45)cc(OC)c3)cc2C(F)(F)F)CC1	SKKanGAS inh 99, aSyn UTR inh 117 (no result: KLF5 inhibitor, IEC-6 tox)
Cc1nc2c(C(=O)Nc3ccc(N4CCCC(O)C4)cc3)snc2c(=O)[nH]1 (centres undefined)	SKKanGAS inh 59
Cc1ccc2nc(-c3ccc(NS(C)(=O)=O)cc3)cc(-c3ccccc3)c2c1	none (no result: aSyn UTR inh)
COc1ccc(NC(=O)NC23CC4(C)CC(C)(CC(C)(C4)C2)C3)cc1OC	none
C=CC1=C(C(=O)O)N2C(=O)[C@@H](NC(=O)/C(=N\O)c3csc(N)n3)[C@H]2SC1 (stereo in doubt)	SKKanGAS inh 107 (no result: KLF5 inhibitor, IEC-6 tox)
O=C(Nc1ccc([N+](=O)[O-])cc1)C(=O)Nc1cccc(C(=O)O)c1	KLF5 inhibitor 81, aSyn UTR inh 102
Cc1[nH]c2ccccc2c1C(=O)COC(=O)c1ccc([N+](=O)[O-])s1	SKKanGAS inh 51
O=C(CCN1C(=O)/C(=C/c2ccc3c(c2)OCO3)SC1=S)Nc1cccc(C(=O)O)c1	none
COCCNC(=O)NC1(C(F)(F)F)Oc2ccc(Cl)cc2O1 (centres undefined)	CSC inhib 75.1
Cc1cc(C)c(C(=O)Nc2ccc(Br)c(C(F)(F)F)c2)c(C)c1	SKKanGAS inh 72
O=C(c1cc(-c2ccncc2)nc2ccccc12)N1CCN(c2ccccc2O)CC1	none (no result: CSC inhib)

Assay outcomes deposited in PubChem by several laboratories.
